Hits are enriched below; roughly 15% of the tested compounds scored in any of these assays.
Pf growth 96h = P. falciparum growth inhibition at 96 hours | actives 6.9% (n = 320,000) | P. falciparum luciferase reporter growth, 96 h | Potency, µM (top dose mostly 28.7 µM), inactives show at the top dose activity change, negative = inhibition, most hits filed as inhibitors | AID 504834; also: potency is read from the fitted curve at half-maximal effect; % is scaled to controls: 0 for no effect and ±100 for the full control effect
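Compounds incubated with erythrocytes infected by luciferase-expressing P. falciparum (2% hematocrit, 0.05% parasitemia final) for 96 hours, 37 C in 5% CO2. Growth inhibition scored as decreased luciferase luminescence.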
Sm TGR inh = S. mansoni TGR enzyme inhibition. Q962Y6. Potency, µM (titrated, usually from 114 µM), without a hit: top-dose activity change, negative = inhibition, usual class: inhibitors. purified TGR, DTNB reduction, TNB absorbance 405 nm. actives 3% (n = 360,000); also: potency is read from the fitted curve at half-maximal effect; % is scaled to controls: 0 for no effect and ±100 for the full control effect; nearly all actives have a fitted effect of over 60% in size
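First, TGR (20 nM dispensed) and NADPH were mixed with compound. Second, a 15 min room-temperature incubation followed. Third, further NADPH and then DTNB were added to start the reaction. Finally, TNB absorbance was monitored kinetically.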
SARS PLpro yeast = SARS-CoV PLP inhibition in yeast; Potency, µM (highest dose often 32.9 µM), for the others: top-dose activity, positive = growth rescue, actives largely listed as activators; actives 0.19% (n = 330,000); S. cerevisiae expressing SARS-CoV PLpro, growth rescue; AID 485353; calls by dose curve; also: potency is read from the fitted curve at half-maximal effect; 0% is about no effect; nearly all actives have a fitted effect of over 55% in size
Pf growth 48h = P. falciparum growth inhibition at 48 hours (one generation). P. falciparum luciferase growth in erythrocytes, 48 h. Potency, µM (top dose mostly 28.7 µM), for inactives: top-dose activity change, negative = inhibition, most hits filed as inhibitors. actives 5.9% (n = 310,000). AID 504832; also: potency is read from the fitted curve at half-maximal effect; % is scaled to controls: 0 for no effect and ±100 for the full control effect
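Read-out is firefly luciferase luminescence from an integrated reporter in P. falciparum, so falling signal marks reduced parasite growth. Infected erythrocytes were at 2% hematocrit and 0.1% parasitemia (final) in Albumax-supplemented RPMI 1640.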
HCMV inh = human cytomegalovirus inhibition; HFF cells, HCMV-luciferase reporter, 72 h; stronger effect = lower value; activity change, negative = inhibition, % at 57.5 µM; actives 4.5% (n = 410,000); AID 1259415; in the data active = activity change below about -60%; inconclusive = no clear call, values can overlap the other calls; inactive = above about -39%; also: % is scaled to controls: 0 for no effect and ±100 for the full control effect
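Screen run at 2 compound doses on HFFs infected with reporter HCMV, MOI 1 PFU/cell. Luciferase activity from cell lysates at 72 h post infection gave inhibition relative to buffer-only and Salinomycin wells.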
HCV inhibitor = HCV inhibition; Huh7.5.1 HCVcc-Cre infection, luciferase reporter, 44 h; actives 3.4% (n = 340,000); Potency, µM (series often up to 41.8 µM), without a hit: at the highest dose activity change, negative = inhibition, actives largely listed as inhibitors; also: potency is read from the fitted curve at half-maximal effect; % is scaled to controls: 0 for no effect and ±100 for the full control effect
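Cells (1,000/well) were plated 4 h before compound, then infected with HCVcc-Cre virus (~0.5 moi). After 44 h further culture, infection was read as luciferase luminescence following a 15 min substrate incubation at room temperature.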
Starred values were filed as active, the others as inactive; u = inconclusive; x = not tested or not shown; [ ] = remark or other dose. Unless noted, calls follow the shape of the dose curve; as a rule, active = well fitted curve in the direction sought with a large enough effect; inconclusive = small, poorly fitted or top-dose-only effect, or another doubt; inactive = no such curve, though single readings can be large; an effect the other way counts as inactive or inconclusive.

SMILES | Pf growth 96h | Sm TGR inh | SARS PLpro yeast | Pf growth 48h | HCMV inh | HCV inhibitor
COc1cc(OC)c(-c2nc3ccccc3s2)cc1OC | u | -6.8% | -2.7% | -12.0% | 88.4 | 11.2µM*
CCCNC(=O)c1ccc(N2CCC3(CC2)CC(c2cccc(Br)c2)=NO3)c([N+](=O)[O-])c1 | 6.57µM* | -1.0% | -5.8% | u | u | u
O=C(CSc1nc2cc(Cl)ccc2s1)c1ccco1 | 10.4µM* | 0.0% | -5.8% | 39.5% | 100.9 | -24.7%
Cc1cc(Nc2nc3ccccc3nc2Cl)n(-c2ccccc2)n1 | u | -4.8% | -8.0% | x | -90.0* | u
CN(C)Cc1c(-c2ccc(Cl)cc2)nc2ccc(Cl)cn12 | u | -1.3% | 2.3% | -13.3% | 28.1 | u
CCOc1ccc(N(CC(=O)NCc2ccc(F)cc2)C(=O)CCC(=O)Nc2nccs2)cc1 | u | -13.1% | -0.9% | u | 27.3 | 5.2%
CCN1CCN(c2nc(SC)nc3sc4c(c23)CC(C)(C)OC4)CC1 | 28.2% | -1.2% | 4.5% | 1.65µM* | -19.8 | -23.7%
Cc1ccc(N(C(=O)Cn2nnc(-c3ccc(F)cc3)n2)C(CC(C)C)C(=O)NCC2CCCO2)cc1 (stereo unspecified) | u | -23.9% | 0.3% | 13.1µM* | -15.7 | -9.3%
CN(C)CCCN(C(=O)CCS(=O)(=O)c1ccccc1)c1nc2cc3c(cc2s1)OCO3 | 23.4% | 3.98µM* | 0.6% | 18.0% | -112.8* | u
COc1ccc(NS(=O)(=O)c2cccc(C(=O)NCC(c3ccc(OC)cc3)N3CCCC3)c2)cc1 (stereo unspecified) | 7.38µM* | -14.3% | 2.0% | 6.57µM* | -15.8 | -25.2%
CC(=O)N1N=C(c2c(-c3ccccc3)c3cc(Br)ccc3[nH]c2=O)CC1c1ccco1 (stereo unspecified) | 5.22µM* | 12.6µM* | 0.7% | u | u | u
c1ccc(C[n+]2ccc3ccccc3c2)cc1 | x | x | x | x | -24.7 | u
COc1ccccc1-c1nnc(SCC(=O)c2c(N)n(C3CC3)c(=O)[nH]c2=O)o1 | u | -11.7% | -1.8% | u | 3.4 | 30.7%
COc1ccc(OC)c(-c2nnc3n2N=C(c2ccc(OC(F)F)c(OCC4CC4)c2)CS3)c1 | x | x | 4.5% | x | -5.4 | x
CCC(C)[C@H](NC(=O)N1CCN(c2cccc(C(F)(F)F)c2)CC1)C(=O)OC (stereo partly specified) | 5.22µM* | -2.5% | -5.6% | x | -26.1 | -5.3%
O=C(NCCCN1CCCC1=O)c1c(O)nc2sccn2c1=O | 0.7% | 4.5% | -1.1% | u | -1.5 | 9.7%
O=C1NC(=O)N(Cc2ccccc2)C(=O)/C1=C/N1CCCc2ccccc21 | 52.4% | u | 25.0% | 1.4% | 32.2 | 3.3%
COc1ccc(CCN2C(=O)COc3ccccc3C2C(=O)NC(C)(C)C)cc1OC (stereo unspecified) | x | x | x | x | 3.0 | x
CC1=C(C(=O)Nc2ccc(Cl)cc2)C(c2cccs2)n2nc(SCc3cccc(C)c3)nc2N1 (stereo unspecified) | x | 16.2% | x | x | 9.1 | x
Cc1cc(Cl)ccc1NC(=S)NCc1ccc(Cl)cc1 | -8.6% | 1.9% | 1.6% | u | 34.8 | u
COc1ccc(-[n+]2c(-c3ccccc3)cc(-c3ccc(C)cc3)cc2-c2ccccc2)cc1 | 145.1% | 0.0% | -20.4% | 0.928µM* | -93.6* | u
COc1ccc(CCNc2nccn(-c3ccc(C)c(C)c3)c2=O)cc1OC | x | 0.7% | x | x | -34.9 | x
